According to the supplement of paper PMC12067093, “Discovery and optimisation of a covalent ligand for TRIM25 and its application to targeted protein ubiquitination” (Chemical Science, 2025):
The full data set covers some 21,000 targets. This sample favours those with the largest changes.

Compound: CC1Cc2ccccc2N1C(=O)C1CCCN(C1)C(=O)CCl (mixture of isomers) [TRIM25 ligand 11 (diastereomer mixture)]
Experiment: probe-labelled cysteine peptide fold change vs DMSO (competition) (log2 fold change); higher = less target engagement (more negative = stronger competition)
Settings: THP-1, incubation time: 4 h
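Further: competitive chemoproteomic profiling in live THP-1 cells with an iodoacetamide desthiobiotin (IA-DTB) probe, comparing probe-labelled peptide intensities in compound-treated cells against DMSO-treated controls.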

UniProt Q12986, sequence (Q12986 whole entry, looked up): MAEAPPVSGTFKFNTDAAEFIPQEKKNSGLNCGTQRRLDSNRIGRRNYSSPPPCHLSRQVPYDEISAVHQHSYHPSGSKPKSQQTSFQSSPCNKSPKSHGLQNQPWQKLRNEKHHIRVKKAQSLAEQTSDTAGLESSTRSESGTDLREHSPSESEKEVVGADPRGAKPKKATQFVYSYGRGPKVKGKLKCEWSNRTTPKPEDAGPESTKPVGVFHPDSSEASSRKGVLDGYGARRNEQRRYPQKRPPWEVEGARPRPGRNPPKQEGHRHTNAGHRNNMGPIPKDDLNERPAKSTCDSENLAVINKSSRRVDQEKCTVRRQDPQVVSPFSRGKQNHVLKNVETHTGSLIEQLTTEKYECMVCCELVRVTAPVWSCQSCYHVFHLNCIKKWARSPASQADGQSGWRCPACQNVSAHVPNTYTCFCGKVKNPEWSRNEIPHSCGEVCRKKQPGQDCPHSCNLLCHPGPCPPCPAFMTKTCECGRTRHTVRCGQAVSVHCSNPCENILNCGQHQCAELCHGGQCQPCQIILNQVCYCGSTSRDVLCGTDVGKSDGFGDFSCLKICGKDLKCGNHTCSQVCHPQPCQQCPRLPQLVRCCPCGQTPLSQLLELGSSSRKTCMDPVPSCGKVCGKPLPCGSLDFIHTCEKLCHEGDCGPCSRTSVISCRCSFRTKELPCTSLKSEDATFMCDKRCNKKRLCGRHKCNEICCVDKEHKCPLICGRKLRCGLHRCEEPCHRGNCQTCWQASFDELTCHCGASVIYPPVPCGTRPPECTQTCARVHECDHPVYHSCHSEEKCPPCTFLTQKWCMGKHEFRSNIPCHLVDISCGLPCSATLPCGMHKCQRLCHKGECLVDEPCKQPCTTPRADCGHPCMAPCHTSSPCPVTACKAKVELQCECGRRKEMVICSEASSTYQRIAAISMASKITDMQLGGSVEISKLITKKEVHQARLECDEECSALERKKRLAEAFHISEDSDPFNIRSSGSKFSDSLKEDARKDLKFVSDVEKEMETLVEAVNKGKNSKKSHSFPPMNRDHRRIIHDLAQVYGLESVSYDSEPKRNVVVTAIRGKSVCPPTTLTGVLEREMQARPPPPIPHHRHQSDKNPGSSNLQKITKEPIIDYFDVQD
UniProt O75914, sequence (O75914 whole entry, looked up): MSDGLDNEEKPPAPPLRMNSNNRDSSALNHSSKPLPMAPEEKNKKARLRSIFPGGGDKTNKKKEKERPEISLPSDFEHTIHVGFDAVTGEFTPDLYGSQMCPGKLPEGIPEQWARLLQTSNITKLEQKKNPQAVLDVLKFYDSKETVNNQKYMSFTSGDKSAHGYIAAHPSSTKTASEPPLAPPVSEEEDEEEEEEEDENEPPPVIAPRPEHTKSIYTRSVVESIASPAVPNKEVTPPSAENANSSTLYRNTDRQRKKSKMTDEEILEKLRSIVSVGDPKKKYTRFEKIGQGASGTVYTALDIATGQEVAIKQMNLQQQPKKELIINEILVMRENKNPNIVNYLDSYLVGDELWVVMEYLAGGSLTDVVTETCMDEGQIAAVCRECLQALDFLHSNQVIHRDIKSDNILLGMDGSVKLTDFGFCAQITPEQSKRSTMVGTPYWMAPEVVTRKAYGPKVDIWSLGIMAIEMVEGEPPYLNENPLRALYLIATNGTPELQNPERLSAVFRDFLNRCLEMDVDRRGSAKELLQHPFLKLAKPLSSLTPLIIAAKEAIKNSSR
UniProt P06748, sequence (P06748 whole entry): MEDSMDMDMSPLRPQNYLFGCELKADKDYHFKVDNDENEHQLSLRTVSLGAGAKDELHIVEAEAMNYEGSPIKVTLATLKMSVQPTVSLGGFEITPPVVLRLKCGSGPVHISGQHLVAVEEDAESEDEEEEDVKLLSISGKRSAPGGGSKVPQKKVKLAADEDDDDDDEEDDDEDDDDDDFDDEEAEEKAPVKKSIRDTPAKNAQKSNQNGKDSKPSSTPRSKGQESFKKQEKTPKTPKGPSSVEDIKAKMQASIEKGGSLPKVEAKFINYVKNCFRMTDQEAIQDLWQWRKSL
UniProt P46934, sequence (P46934 whole entry, looked up): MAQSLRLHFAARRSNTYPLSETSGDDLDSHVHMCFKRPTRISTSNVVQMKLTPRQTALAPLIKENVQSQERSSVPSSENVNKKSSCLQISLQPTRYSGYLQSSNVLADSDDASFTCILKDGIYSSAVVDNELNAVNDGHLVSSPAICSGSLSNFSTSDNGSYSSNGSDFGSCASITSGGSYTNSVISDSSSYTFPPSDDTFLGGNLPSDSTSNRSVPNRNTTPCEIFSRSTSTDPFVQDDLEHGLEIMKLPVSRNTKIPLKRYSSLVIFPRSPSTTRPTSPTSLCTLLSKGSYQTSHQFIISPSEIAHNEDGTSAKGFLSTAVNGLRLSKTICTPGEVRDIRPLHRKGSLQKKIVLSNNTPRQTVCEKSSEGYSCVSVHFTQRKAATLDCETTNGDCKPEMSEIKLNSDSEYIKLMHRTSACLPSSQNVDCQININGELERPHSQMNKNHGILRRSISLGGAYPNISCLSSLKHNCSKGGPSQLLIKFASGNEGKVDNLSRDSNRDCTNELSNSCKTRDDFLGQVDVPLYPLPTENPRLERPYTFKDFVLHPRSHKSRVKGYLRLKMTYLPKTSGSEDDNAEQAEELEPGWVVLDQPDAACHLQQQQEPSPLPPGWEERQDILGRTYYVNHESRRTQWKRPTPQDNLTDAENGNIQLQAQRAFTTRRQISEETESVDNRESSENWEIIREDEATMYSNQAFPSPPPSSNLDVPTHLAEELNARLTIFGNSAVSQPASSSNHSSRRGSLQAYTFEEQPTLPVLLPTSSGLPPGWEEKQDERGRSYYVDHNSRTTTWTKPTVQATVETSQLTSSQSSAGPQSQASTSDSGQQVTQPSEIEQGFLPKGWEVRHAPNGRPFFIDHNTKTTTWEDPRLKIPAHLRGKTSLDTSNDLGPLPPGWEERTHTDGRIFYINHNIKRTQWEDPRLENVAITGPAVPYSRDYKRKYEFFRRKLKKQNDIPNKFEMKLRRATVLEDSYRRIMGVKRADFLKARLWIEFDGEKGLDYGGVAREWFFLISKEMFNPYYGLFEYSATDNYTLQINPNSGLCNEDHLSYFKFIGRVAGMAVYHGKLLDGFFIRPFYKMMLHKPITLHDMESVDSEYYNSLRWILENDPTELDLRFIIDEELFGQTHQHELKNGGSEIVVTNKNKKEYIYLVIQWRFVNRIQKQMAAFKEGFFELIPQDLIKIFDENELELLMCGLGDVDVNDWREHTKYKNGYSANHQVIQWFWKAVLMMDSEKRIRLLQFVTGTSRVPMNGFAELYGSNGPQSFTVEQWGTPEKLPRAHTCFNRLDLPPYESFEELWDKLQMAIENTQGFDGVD
UniProt Q9HBE1, sequence (Q9HBE1 whole entry, looked up): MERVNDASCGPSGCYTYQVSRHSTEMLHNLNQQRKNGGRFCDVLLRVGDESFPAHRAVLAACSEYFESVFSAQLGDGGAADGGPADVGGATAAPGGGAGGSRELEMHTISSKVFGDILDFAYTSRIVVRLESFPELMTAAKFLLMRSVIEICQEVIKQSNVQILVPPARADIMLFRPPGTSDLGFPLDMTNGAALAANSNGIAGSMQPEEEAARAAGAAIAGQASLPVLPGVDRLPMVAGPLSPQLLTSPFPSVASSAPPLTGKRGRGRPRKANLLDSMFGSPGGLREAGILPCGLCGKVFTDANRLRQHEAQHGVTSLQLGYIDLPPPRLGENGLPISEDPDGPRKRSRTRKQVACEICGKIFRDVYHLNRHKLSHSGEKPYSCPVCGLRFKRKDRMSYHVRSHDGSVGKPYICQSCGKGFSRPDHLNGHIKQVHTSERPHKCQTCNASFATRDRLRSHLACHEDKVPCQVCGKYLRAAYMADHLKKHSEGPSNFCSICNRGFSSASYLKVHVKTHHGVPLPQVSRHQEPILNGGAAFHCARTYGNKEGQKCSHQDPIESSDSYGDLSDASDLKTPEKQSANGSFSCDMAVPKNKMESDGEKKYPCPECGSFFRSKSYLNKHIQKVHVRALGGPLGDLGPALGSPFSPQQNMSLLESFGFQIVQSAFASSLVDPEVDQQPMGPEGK
UniProt Q7Z628, sequence (Q7Z628 whole entry, looked up): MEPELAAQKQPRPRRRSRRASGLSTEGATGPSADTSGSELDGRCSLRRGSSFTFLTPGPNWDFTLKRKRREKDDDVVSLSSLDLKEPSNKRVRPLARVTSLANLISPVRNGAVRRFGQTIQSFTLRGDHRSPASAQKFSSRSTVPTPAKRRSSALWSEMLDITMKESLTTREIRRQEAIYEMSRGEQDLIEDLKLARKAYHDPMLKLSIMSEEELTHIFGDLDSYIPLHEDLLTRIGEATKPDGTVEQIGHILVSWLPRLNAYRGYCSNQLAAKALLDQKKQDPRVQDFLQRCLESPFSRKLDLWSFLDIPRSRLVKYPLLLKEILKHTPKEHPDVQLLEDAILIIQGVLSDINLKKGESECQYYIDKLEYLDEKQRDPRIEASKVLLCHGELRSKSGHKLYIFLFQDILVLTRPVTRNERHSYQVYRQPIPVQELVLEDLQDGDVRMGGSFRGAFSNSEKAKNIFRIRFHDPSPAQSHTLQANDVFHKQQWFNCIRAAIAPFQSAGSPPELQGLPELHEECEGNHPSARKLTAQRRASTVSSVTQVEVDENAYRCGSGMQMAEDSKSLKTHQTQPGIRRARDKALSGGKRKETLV
UniProt P32242, sequence (P32242 whole entry): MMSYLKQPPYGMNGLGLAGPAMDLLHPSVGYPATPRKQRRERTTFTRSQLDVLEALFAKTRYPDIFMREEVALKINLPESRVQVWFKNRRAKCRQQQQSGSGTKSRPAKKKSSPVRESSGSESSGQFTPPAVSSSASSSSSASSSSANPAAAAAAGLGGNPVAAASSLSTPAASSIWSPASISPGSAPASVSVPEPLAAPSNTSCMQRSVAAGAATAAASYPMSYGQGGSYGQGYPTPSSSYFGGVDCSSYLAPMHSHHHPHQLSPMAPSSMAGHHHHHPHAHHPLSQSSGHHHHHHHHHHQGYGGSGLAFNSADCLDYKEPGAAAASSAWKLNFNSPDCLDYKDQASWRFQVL

Target	probe-labelled cysteine peptide fold change (10 µM)	probe-labelled cysteine peptide fold change (50 µM)
PDS5B_Q9NTI5_732_YAIHCIHAIFSSK (UniProt Q9NTI5)	-0.00231	0.0228
NVL_O15381_431_FDREICLGIPDEASR (UniProt O15381)	-0.0502	0.0728
NSUN2_Q08J23_673+678_YEPDSANPDALQCPIVLCGWR (UniProt Q08J23)	0.0479	0.0634
NCKIPSD_Q9NZQ3_138_QPNGVCR (UniProt Q9NZQ3)	-0.0933	-0.32
PDCD4_Q53EL6_288_GTVDCVQAR (UniProt Q53EL6)	0.164	0.233
NLN_Q9BYT8_451_YNHAACFGLQPGCLLPDGSR (UniProt Q9BYT8)	0.193	0.181
PDHB_P11177_161_GPNGASAGVAAQHSQCFAAWYGHCPGLK (UniProt P11177)	0.0327	0.0759
OTX1_P32242_340_LNFNSPDCLDYK (UniProt P32242)	0.161	-0.0204
PARK7_Q99497_46_VTVAGLAGKDPVQCSR (UniProt Q99497)	-0.13	-0.213
NOB1_Q9ULX3_147_GHSACEPENLEFSSFMFWR (UniProt Q9ULX3)	-0.0264	-0.119
NPM3_O75607_79_VEEEDDAEHVLALTMLCLTEGAKDECNVVEVVAR (UniProt O75607)	-0.083	0.00371
NDUFB10_O96000_119_EGQNYQQNCIK (UniProt O96000)	-0.0835	-0.0614
NPTX1_Q15818_89_CESQSTLDPGAGEAR (UniProt Q15818)	-0.269	0.111
NT5DC2_Q9H857_475_FSDLYMASLSCLLNYR (UniProt Q9H857)	0.0123	0.0662
P3H1_Q32P28_123_CLGPPAAHSLSEEMELEFR (UniProt Q32P28)	0.411	0.646
NKRF_O15226_386_VFLQDHCLAEGYGTKK (UniProt O15226)	-0.274	-0.153
NFRKB_Q6P4R8_17_MDSLDHMLTDPLELGPCGDGHGTR (UniProt Q6P4R8)	-0.196	-1.37
PCBP3_P57721_141_LVVPASQCGSLIGK (UniProt P57721)	-0.0567	-0.121
PCID2_Q5JVF3_25_DGASCAELVSFK (UniProt Q5JVF3)	-0.115	-0.0805
PARP4_Q9UKK3_1099_LLVYGFIPHCTQATLCALIQEK (UniProt Q9UKK3)	0.224	-0.243
PDLIM1_O00151_286_HRHPECYVCTDCGTNLK (UniProt O00151)	0.117	0.192

Target	probe-labelled cysteine peptide fold change (10 µM)	probe-labelled cysteine peptide fold change (50 µM)
NOC4L_Q9BVI4_509_KGPEPVPLEFIPAQGLLGRPGELCAQHFTLS (UniProt Q9BVI4)	0.0196	-0.199
NF1_P21359_1016_LCQLVEVMMAR (UniProt P21359)	0.0549	0.181
PAK2_Q13177_352_ECLQALEFLHANQVIHR (UniProt Q13177)	0.0134	0.223
ORC3_Q9UBD5_158_LISQLMDCCVDIK (UniProt Q9UBD5)	-0.0854	-0.134
NDUFAF4_Q9P032_87_AAETCQEPK (UniProt Q9P032)	-0.0492	-0.243
NUS1_Q96E22_235_QKRPTDLDVDTLASLLSSNGCPDPDLVLK (UniProt Q96E22)	-0.332	-0.641
NFX1_Q12986_295_STCDSENLAVINK (UniProt Q12986)	0.0624	-0.0282
OSBPL1A_Q9BXW6_340_EDWLEAIEEHSAYSTHYCSQDQLTDEEEEDTVSAADLKK (UniProt Q9BXW6)	0.199	-0.153
PAICS_P22234_100_CGETAFIAPQCEMIPIEWVCR (UniProt P22234)	0.00496	0.1
NOP2_P46087_393_ILDMCCAPGGK (UniProt P46087)	-0.0381	-0.0998
NDC1_Q9BTX1_9_ATAVSRPCAGR (UniProt Q9BTX1)	0.00914	-0.136
NDRG3_Q9UGV2_30_NFQDFDCQEHDIETTHGVVHVTIR (UniProt Q9UGV2)	0.0929	0.0549
OSBPL9_Q96SU4_577_SILTVPWVELGGECNINCSK (UniProt Q96SU4)	0.311	0.198
NCDN_Q9UBB6-2_5_ASDCEPALNQAEGR (UniProt Q9UBB6)	0.0744	-0.297
PAFAH1B2_P68402_206_ICKPLHELIMQLLEETPEEK (UniProt P68402)	-0.486	-0.692
NIPBL_Q6KC79_304_GSRPPLILQSQSLPCSSPR (UniProt Q6KC79)	0.204	0.00224
P4HB_P07237_53+56_YLLVEFYAPWCGHCK (UniProt P07237)	-0.316	-0.77
PABPC4_Q13310-3_488_VGSECPDR (UniProt Q13310)	-0.118	-0.166
PARK7_Q99497_46_DPVQCSR (UniProt Q99497)	0.105	0.0666
NID1_P14543_679_EGSPDALQNPCYIGTHGCDTNAACRPGPR (UniProt P14543)	0.112	-0.182
NDRG1_Q92597_289_MADCGGLPQISQPAK (UniProt Q92597)	-0.006	-0.0335

Target	probe-labelled cysteine peptide fold change (10 µM)	probe-labelled cysteine peptide fold change (50 µM)
PAK3_O75914_424_LTDFGFCAQITPEQSKR (UniProt O75914)	-0.27	-0.161
PARP1_P09874_845_IEREGECQR (UniProt P09874)	-0.00747	0.129
NLRX1_Q86UT6_259_LAGTGLCSDPEEPQEPAAIIVNLLR (UniProt Q86UT6)	0.274	-0.746
NEMF_O60524_575_YLTPGDIYVHADLHGATSCVIK (UniProt O60524)	0.0554	0.13
NUP133_Q8WUM0_700+702_EVSQVDTICECLLEHEEQVLR (UniProt Q8WUM0)	0.507	0.631
PATZ1_Q9HBE1_297_EAGILPCGLCGK (UniProt Q9HBE1)	0.00899	-0.0723
NET1_Q7Z628_267_GYCSNQLAAK (UniProt Q7Z628)	0.0505	0.103
PCBP1_Q15365_293_GYWASLDASTQTTHELTIPNNLIGCIIGR (UniProt Q15365)	-0.0964	-0.174
NSUN6_Q8TEA1_242_ILDLCAAPGGK (UniProt Q8TEA1)	0.157	-0.0703
PARP1_P09874_908_SANYCHTSQGDPIGLILLGEVALGNMYELK (UniProt P09874)	-0.146	-0.761
NOL10_Q9BSC4_147_DFSYHYPSCDLYFVGASSEVYR (UniProt Q9BSC4)	-0.459	-0.299
NUP133_Q8WUM0_457_IVFNAQGDSVLGAGACGGVPIIFSR (UniProt Q8WUM0)	-0.146	-0.142
PDLIM7_Q9NR12_370_MTWHVHCFTCAACK (UniProt Q9NR12)	-0.0568	0.119
NUP210_Q8TEM1_746_FVCAPPSR (UniProt Q8TEM1)	0.0568	0.329
NUP188_Q5SRE5_161_VEYADCVDK (UniProt Q5SRE5)	0.394	0.321
PAFAH1B1_P43034_281_EHEHVVECISWAPESSYSSISEATGSETK (UniProt P43034)	-0.156	0.158
NDUFV2_P19404_135+140_YHIQVCTTTPCMLR (UniProt P19404)	0.0444	-0.234
NOL6_Q9H6R4_256_LHPCPPPDFFRPCR (UniProt Q9H6R4)	0.0181	0.0433
NVL_O15381_803_EASICALR (UniProt O15381)	0.0326	0.175
P4HB_P07237_312_ILEFFGLKKEECPAVR (UniProt P07237)	-0.567	-0.501
NEMF_O60524_663_VDESCVWR (UniProt O60524)	0.233	0.569

Target	probe-labelled cysteine peptide fold change (10 µM)	probe-labelled cysteine peptide fold change (50 µM)
PALD1_Q9ULE6_631_IPMPDFCAPREEDFDQLLEALR (UniProt Q9ULE6)	0.052	0.057
NUDT14_O95848_12_CAASPYLRPLTLHYR (UniProt O95848)	-0.125	0.0208
NEDD4_P46934-4_4_ATCAVEVFGLLEDEENSR (UniProt P46934)	-0.669	-0.509
NIT2_Q9NQR4_153_VGLGICYDMR (UniProt Q9NQR4)	-0.261	-1.18
NUP155_O75694_667_HNGICIYFSR (UniProt O75694)	-0.0348	0.207
NECAP2_Q9NVZ3_11_MEESGYESVLCVKPDVHVYR (UniProt Q9NVZ3)	-0.174	-0.048
OPLAH_O14841_1053_DIPLNQGCLAPVR (UniProt O14841)	-0.146	0.136
NPM1_P06748_21_MEDSMDMDMSPLRPQNYLFGCELK (UniProt P06748)	-0.279	-0.642
P4HA1_P13674_293_QKYEMLCR (UniProt P13674)	-0.0868	-0.162
NT5DC1_Q5TFE4_139_YYFYDNYFDLPGALLCAR (UniProt Q5TFE4)	0.416	0.718
P4HB_P07237_397+400_NVFVEFYAPWCGHCK (UniProt P07237)	-0.122	-0.34
NEK1_Q96PY6_276_FLSPQLIAEEFCLK (UniProt Q96PY6)	0.0381	0.161
OSBPL1A_Q9BXW6_520_DCGGGDALSNGIK (UniProt Q9BXW6)	0.00496	0.0314
NCOA7_Q8NI08_487_GALDLETCEK (UniProt Q8NI08)	-0.182	-0.181
NSUN5P1_Q3KNT7-3_149_AAAGACTPPCT<|>NSUN5_Q96P11-2_461_AAAGACTPPCT (UniProt Q96P11+Q3KNT7)	0.129	-0.0921
OAT_P04181_150_VLPMNTGVEAGETACK (UniProt P04181)	0.0276	0.0487
PDF_Q9HBH1_222_IIQHEMDHLQGCLFIDK (UniProt Q9HBH1)	-0.0352	0.0675
PDPR_Q8NCN5_357_LVNCPETFTPDMR (UniProt Q8NCN5)	-0.0721	0.18
NUP155_O75694_373_LYFSTCPFR (UniProt O75694)	0.15	0.262
